Data reported in the supplement of paper PMC7156485.

Tests used:
Conditions in all cases: concentration: 10 µM; 24 h
[1] = test system: HCC1569; assay: cell number relative to DMSO (% of DMSO); higher = more cells (less growth inhibition / toxicity)
Method in brief: (§1)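 For HCC1569 and TDF cells, compounds at 10 µM were applied for 24 h at 37 °C in triplicate in 384-well plates. Cells were fixed in 3.7% formaldehyde, stained for H1.0 and with DAPI, and imaged at ×10 over six fields per well. The endpoint, H1.0 nuclear intensity or cell number, is shown as percent of the plate control using the median of replicates. Positional effects were smoothed for HCC1569 only.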

[2] = test system: TDF; assay: as above
Method in brief: as §1

[3] = test system: TDF; assay: H1.0 immunofluorescence intensity relative to DMSO (% of DMSO); higher = stronger H1.0 induction, active = 120 or more
Method in brief: as §1

[4] = test system: HCC1569; assay: H1.0 immunofluorescence intensity relative to DMSO (% of DMSO); higher = stronger H1.0 induction, active = 140 or more
Method in brief: as §1
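Wherever H1.0 immunofluorescence intensity relative to DMSO is given: TDF is a line of transformed human dermal fibroblasts of mesenchymal origin.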
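Wherever cell number relative to DMSO is given: TDF denotes transformed human dermal fibroblasts of mesenchymal origin.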

For `O=C1Nc2ccc3ncsc3c2C1=Cc1cnc[nH]1` [PKR Inhibitor], the cell number [1] was 61.1, the cell number [2] was 17 and the H1.0 immunofluorescence intensity [3] was 112 (inactive). For the same compound, the H1.0 immunofluorescence intensity [4] was 136 (inactive).
In the case of `O=c1[nH]c2ccccc2n1C1CCN(Cc2ccc(-c3nc4cc5[nH]cnc5cc4nc3-c3ccccc3)cc2)CC1` [Akt Inhibitor VIII, Isozyme-Selective, Akti-1/2], the cell number [1] is reported as 75.9, the cell number [2] is reported as 81.2 and the H1.0 immunofluorescence intensity [3] is reported as 105 (inactive). The H1.0 immunofluorescence intensity [4] was 131 (inactive).
For `CCCN1CCCC2Cc3nc(N)ncc3CC21.Cl.Cl` (stereo not drawn) [Quinelorane dihydrochloride], the cell number [1] was 99.7, the cell number [2] was 113 and the H1.0 immunofluorescence intensity [3] was 95 (inactive). The H1.0 immunofluorescence intensity [4] was 106 (inactive).
In the case of `CC1=CC(=O)C2=C(C)CC(O)C3C(C)C(=O)OC3C12` (stereo not drawn) [Austricin], the cell number [1] is reported as 101, the cell number [2] is reported as 97.7 and the H1.0 immunofluorescence intensity [3] is reported as 96.7 (inactive). The H1.0 immunofluorescence intensity [4] was 98.1 (inactive).
With `O=C(O)C=CC(=O)O.O=C(O)C=CC(=O)O.c1ccc2nc(N3CCNCC3)ccc2c1` [Quipazine dimaleate] the cell number [1] was 97.5, the cell number [2] was 103 and the H1.0 immunofluorescence intensity [3] was 90 (inactive). The H1.0 immunofluorescence intensity [4] was 112 (inactive).
With `COc1ccc2c(c1)N1C(C=C(C)C)OOC(C)(C)CC3C1C2C(O)C1(O)C(=O)N2CCCC2C(=O)N31` (stereo not drawn) [Verruculogen] the cell number [1] was 102, the cell number [2] was 106 and the H1.0 immunofluorescence intensity [3] was 96.9 (inactive). The H1.0 immunofluorescence intensity [4] was 98.1 (inactive).
With `CC(C)C1(NC(=O)C2CC3c4cccc5[nH]cc(c45)CC3N(C)C2)OC2(O)C3CCCN3C(=O)C(Cc3ccccc3)N2C1=O.CS(=O)(=O)O` (stereo not drawn) [Dihydroergocristine methanesulfonate] the cell number [1] was 91.8, the cell number [2] was 109 and the H1.0 immunofluorescence intensity [3] was 106 (inactive). For the same compound, the H1.0 immunofluorescence intensity [4] was 126 (inactive).
